Source: the supplement of paper PMC3334620
In all, about 33,000 sequences were measured (“E-score (-0.5 to 0.5)”: median about -0.016, highest 2% from about 0.3 on). This excerpt belongs to a sample that is enriched for the highest values.

biological target: T1, Yer184c (UniProt P39961); assay: PBM E-score (8-mer binding enrichment) (E-score (-0.5 to 0.5)); higher = stronger / more preferred TF binding; conditions: protein concentration: 100 nM; construct: GST-full length
T1 sequence: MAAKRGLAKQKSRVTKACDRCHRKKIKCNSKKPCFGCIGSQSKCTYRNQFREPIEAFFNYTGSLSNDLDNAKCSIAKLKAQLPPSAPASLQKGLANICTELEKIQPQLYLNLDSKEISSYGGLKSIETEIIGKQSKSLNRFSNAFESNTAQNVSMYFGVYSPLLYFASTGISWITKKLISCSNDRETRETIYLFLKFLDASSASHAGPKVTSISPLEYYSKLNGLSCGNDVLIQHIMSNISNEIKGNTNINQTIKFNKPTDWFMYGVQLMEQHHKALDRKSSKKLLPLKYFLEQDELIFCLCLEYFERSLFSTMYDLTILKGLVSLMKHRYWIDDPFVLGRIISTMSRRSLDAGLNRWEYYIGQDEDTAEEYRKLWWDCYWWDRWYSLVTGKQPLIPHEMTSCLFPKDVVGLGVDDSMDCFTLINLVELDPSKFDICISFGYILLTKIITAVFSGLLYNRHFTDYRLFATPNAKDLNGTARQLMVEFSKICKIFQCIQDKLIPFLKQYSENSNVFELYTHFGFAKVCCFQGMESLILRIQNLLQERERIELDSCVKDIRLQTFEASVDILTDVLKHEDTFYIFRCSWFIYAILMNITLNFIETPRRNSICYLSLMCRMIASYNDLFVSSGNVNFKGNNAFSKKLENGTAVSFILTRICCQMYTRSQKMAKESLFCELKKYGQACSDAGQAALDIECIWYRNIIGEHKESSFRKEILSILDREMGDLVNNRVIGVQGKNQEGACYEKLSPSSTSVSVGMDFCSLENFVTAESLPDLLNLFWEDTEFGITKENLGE
Summary of the method: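 Each ungapped eight-base word and its reverse complement, pooled, received an E-score from the Universal PBM Analysis Suite. Underlying scans, normalised with masliner, recorded fluorescent anti-GST bound to GST-tagged yeast transcription factors. These were applied at about 100-200 nM to universal all-10-mer Agilent arrays double-stranded by primer extension.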

First: CGACTAAG
Second: GTTCGCGA
The “PBM E-score” value of the first is lower: -0.0168 for the first, 0.311 for the second.

First: ATTCGCGA
Second: CTTCGCGA
The “PBM E-score” value of the first is lower: -0.0163 for the first, 0.0769 for the second.

Going from GCTTCCGA to TATTCCAA, the “PBM E-score” value falls from 0.306 to 0.115.

Compared with AATTCCCA, AATTCCGA is higher in “PBM E-score” value: -0.123 for the first, 0.389 for the second.

Compared with GATTCCGA, TATTCCCA is lower in “PBM E-score” value: 0.33 for the first, 0.0619 for the second.

Going from AATTCCAA to CCTTCCGA, the “PBM E-score” value rises from 0.116 to 0.227.

Going from GCTTCCTA to GATTCCGC, the “PBM E-score” value rises from 0.0691 to 0.0917.

First: TATTCCGA
Second: GATTCCCA
The “PBM E-score” value of the first is higher: 0.389 for the first, -0.0287 for the second.

First: GGGTAGAA
Second: CAGAGCAG
The “PBM E-score” value of the first is lower: -0.0545 for the first, -0.00548 for the second.

Compared with ACCAGCTC, AGACCTAA is higher in “PBM E-score” value: -0.141 for the first, -0.106 for the second.

Compared with AGAGACCG, AATTTCCA is higher in “PBM E-score” value: -0.00169 for the first, 0.145 for the second.

Going from ATCTCTAG to TCTATGAA, the “PBM E-score” value rises from -0.118 to 0.112.

Compared with CACTTTCC, CAAATTTA is higher in “PBM E-score” value: 0.021 for the first, 0.119 for the second.

Compared with CTAAATTA, AGAAATTA is higher in “PBM E-score” value: 0.202 for the first, 0.354 for the second.

First: TAAAATTA
Second: GGAAATTA
The “PBM E-score” value of the first is higher: 0.341 for the first, 0.201 for the second.

Compared with CAAAATTA, TAAATTTA is higher in “PBM E-score” value: 0.212 for the first, 0.311 for the second.

Compared with AGAAATTC, AAAATTTA is higher in “PBM E-score” value: 0.077 for the first, 0.228 for the second.

Compared with ATAAATTG, AAAAATTA is lower in “PBM E-score” value: 0.254 for the first, 0.253 for the second.

Compared with ATAAATTA, CGAACTAC is lower in “PBM E-score” value: 0.316 for the first, 0.0997 for the second.

Going from GATTGCCA to GACAGTAC, the “PBM E-score” value rises from -0.0755 to 0.135.

Going from ACACTCTC to ACAATCGG, the “PBM E-score” value rises from 0.0613 to 0.307.

Going from ACAATCGC to ACAATCGT, the “PBM E-score” value falls from 0.0673 to -0.28.

Going from GCTGAACC to AACGCCAG, the “PBM E-score” value falls from 0.0738 to 0.0264.

Compared with AGGCCGTA, CGGCCGCA is higher in “PBM E-score” value: 0.178 for the first, 0.277 for the second.

First: AGGCCGGC
Second: CGGCCGGA
The “PBM E-score” value of the first is lower: 0.265 for the first, 0.402 for the second.

First: CGGCCGTA
Second: CGGCCTTC
The “PBM E-score” value of the first is lower: 0.311 for the first, 0.33 for the second.

Going from CGGCCGTC to CGGCCTTA, the “PBM E-score” value rises from 0.278 to 0.291.

Compared with AGGCCTTC, CGGCCGCC is higher in “PBM E-score” value: -0.0978 for the first, 0.209 for the second.

First: CGGCCGGC
Second: AGGCCGGA
The “PBM E-score” value of the first is higher: 0.42 for the first, 0.247 for the second.

Compared with CAGTAGAA, AATCCTCA is higher in “PBM E-score” value: -0.069 for the first, -0.0565 for the second.

Compared with GCCGATAC, CTCAACAG is lower in “PBM E-score” value: 0.13 for the first, -0.0543 for the second.

Going from GAAGGGAA to AGCTCATG, the “PBM E-score” value rises from -0.203 to -0.175.

Going from AGAGTGGC to CGGCGATC, the “PBM E-score” value rises from -0.217 to 0.312.

Compared with AGGCGATA, CGGCGATA is higher in “PBM E-score” value: -0.12 for the first, 0.36 for the second.

First: TGGCGAAA
Second: AGGCGATC
The “PBM E-score” value of the first is higher: 0.0101 for the first, -0.168 for the second.

Going from CGGCGAAA to CGGCGACC, the “PBM E-score” value falls from 0.35 to 0.237.

Compared with GGGCGATA, CGGCGAAG is higher in “PBM E-score” value: -0.222 for the first, 0.205 for the second.

Going from GAACAGCA to ACCCAAGG, the “PBM E-score” value falls from 0.123 to -0.162.

Compared with ACGGCGAT, CCCCCTTA is lower in “PBM E-score” value: 0.188 for the first, -0.348 for the second.

Compared with CGAGGTTA, CCAGGGTA is lower in “PBM E-score” value: -0.00293 for the first, -0.174 for the second.

Going from ACTAACTC to ATTCTTTA, the “PBM E-score” value rises from -0.00452 to 0.0489.

First: CTGAGTGA
Second: ATCCTATG
The “PBM E-score” value of the first is higher: 0.24 for the first, -0.0991 for the second.

First: CTGAATAA
Second: ATTAACCA
The “PBM E-score” value of the first is higher: 0.134 for the first, -0.114 for the second.

Compared with ATTAACCC, ATTAACCG is higher in “PBM E-score” value: 0.0664 for the first, 0.335 for the second.

Compared with CCTCCGTA, GCTCCGGA is higher in “PBM E-score” value: -0.0207 for the first, 0.367 for the second.

Compared with GCTCCGCA, CCTCCGCA is lower in “PBM E-score” value: 0.0792 for the first, -0.247 for the second.

Going from GCTCCGTA to CCTCCGGA, the “PBM E-score” value rises from 0.205 to 0.337.

Compared with CTTGACAA, CGGACCGA is higher in “PBM E-score” value: 0.152 for the first, 0.402 for the second.

Compared with CGAACCGC, CGGACCGC is lower in “PBM E-score” value: 0.189 for the first, 0.104 for the second.

Going from GGAACCGA to CGGACCAG, the “PBM E-score” value falls from 0.248 to 0.185.

Going from CGAACCGA to CGGACCAA, the “PBM E-score” value rises from 0.328 to 0.343.

Going from CGGACCAC to GGGACCGA, the “PBM E-score” value falls from 0.244 to 0.158.

Compared with AACGGTTA, AGAGACAT is lower in “PBM E-score” value: 0.0289 for the first, -0.0279 for the second.

Going from GATAGCGC to CAAATAGC, the “PBM E-score” value rises from -0.051 to 0.0894.

Compared with AAAGGAAA, CGGATCCA is higher in “PBM E-score” value: 0.203 for the first, 0.263 for the second.

First: AAGATCCG
Second: CAGATCCC
The “PBM E-score” value of the first is higher: 0.091 for the first, -0.21 for the second.

Compared with CAGATCCG, CGGATCCG is higher in “PBM E-score” value: 0.317 for the first, 0.445 for the second.

First: CGGATCCC
Second: GGCATGAC
The “PBM E-score” value of the first is higher: 0.171 for the first, -0.199 for the second.

Compared with CCGGATAG, ACGGATAT is lower in “PBM E-score” value: 0.342 for the first, 0.339 for the second.

First: CAGGATAA
Second: CCGGATAA
The “PBM E-score” value of the first is lower: -0.0581 for the first, 0.4 for the second.

First: GCGGATAA
Second: CGGGATAG
The “PBM E-score” value of the first is higher: 0.224 for the first, 0.102 for the second.

First: ACGGATAA
Second: CAGGATAG
The “PBM E-score” value of the first is higher: 0.299 for the first, 0.0949 for the second.

Going from CCGGATAC to ACGGATAG, the “PBM E-score” value falls from 0.257 to 0.139.

First: TCGGATAA
Second: TGGGATAA
The “PBM E-score” value of the first is higher: 0.379 for the first, -0.0513 for the second.

Compared with ATGTTCAA, ACCTTACG is lower in “PBM E-score” value: 0.134 for the first, 0.00591 for the second.

Going from GCAGGACA to CCTTCTTC, the “PBM E-score” value falls from 0.11 to -0.19.

Going from GGCGGGAA to CGCGGGGA, the “PBM E-score” value rises from 0.0413 to 0.125.

Going from AGCGGAAC to GGCGGAAA, the “PBM E-score” value falls from 0.194 to 0.108.

First: AGCGGAAA
Second: GGCGGAAC
The “PBM E-score” value of the first is higher: 0.27 for the first, 0.199 for the second.

Compared with CGCGGAAC, CGCGGAAA is lower in “PBM E-score” value: 0.382 for the first, 0.325 for the second.

Compared with CGCGGGAA, GATGGACA is lower in “PBM E-score” value: 0.311 for the first, 0.183 for the second.

Going from ATTAGCGC to ATAGATCA, the “PBM E-score” value rises from 0.056 to 0.216.

First: CAAGCTGG
Second: CCAGCCCA
The “PBM E-score” value of the first is higher: -0.129 for the first, -0.258 for the second.

Compared with ATACTCTG, CGGGTTCC is higher in “PBM E-score” value: 0.006 for the first, 0.246 for the second.

First: AAGAAACC
Second: CGTAGAGA
The “PBM E-score” value of the first is higher: 0.129 for the first, -0.0444 for the second.

Compared with GAACGCGC, AGTATATC is lower in “PBM E-score” value: 0.163 for the first, 0.155 for the second.

Compared with CGTATAAC, TGTATAAA is lower in “PBM E-score” value: 0.106 for the first, 0.0524 for the second.

First: AGTATAAC
Second: AGTATATA
The “PBM E-score” value of the first is lower: -0.0238 for the first, 0.334 for the second.

Going from GGTATAAA to AGTATATG, the “PBM E-score” value falls from 0.16 to 0.0296.

Going from CGTATAAA to AGTATAAA, the “PBM E-score” value rises from 0.311 to 0.365.

First: TCGCACAA
Second: CCATTTCC
The “PBM E-score” value of the first is lower: -0.0958 for the first, 0.13 for the second.

First: ACCTACAC
Second: CCCTCAAG
The “PBM E-score” value of the first is lower: -0.309 for the first, -0.297 for the second.

Going from GAAGTGGA to ATACCGAT, the “PBM E-score” value rises from 0.0603 to 0.11.

Going from CTACCGAA to GTACCGAA, the “PBM E-score” value rises from 0.105 to 0.227.

First: ATACCGAA
Second: TTACCGAA
The “PBM E-score” value of the first is lower: 0.322 for the first, 0.336 for the second.

Compared with ATACCGAC, AAAATGTA is lower in “PBM E-score” value: 0.0349 for the first, -0.017 for the second.
